# Test results: PubChem BioAssay (NCI)
# Values joined by “and” are separate entries in the source; they are usually repeats but may differ in a detail not shown here. Identical values can stand only once. This is part of a sample that, as a whole, favours compounds with a hit. Of some 83,000 tested, about 20% had one in any assay.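 The test compound was applied at a single concentration to cells in 96-well plates for 48 hours, and percent growth was recorded.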 A number with no mark means an inactive call. Active and inactive are the calls of the source. The calls were made as follows: active = growth percent below 10; inactive = the rest.
# Columns and labels:
# Assay in all cases: NCI-60 one-dose screen, 48 h (100 = growth as untreated, 0 = no growth, -100 = all killed)
# Conditions in all cases: 10 µM unless noted
# DU-145 prostate = tested on: DU-145 prostate
# K-562 leukemia = tested on: K-562 leukemia
# MALME-3M melanoma = tested on: MALME-3M melanoma
# MDA-MB-231 breast = tested on: MDA-MB-231 breast
# RXF 393 renal = tested on: RXF 393 renal
# SF-268 CNS = tested on: SF-268 CNS
# SF-295 CNS = tested on: SF-295 CNS
# SF-539 CNS = tested on: SF-539 CNS
# UACC-257 melanoma = tested on: UACC-257 melanoma
# M14 melanoma = tested on: M14 melanoma
# HCT-15 colon = tested on: HCT-15 colon
# HT29 colon = tested on: HT29 colon
# SNB-19 CNS = tested on: SNB-19 CNS
# U251 CNS = tested on: U251 CNS
# PC-3 prostate = tested on: PC-3 prostate
# SK-MEL-5 melanoma = tested on: SK-MEL-5 melanoma
# UACC-62 melanoma = tested on: UACC-62 melanoma
# LOX IMVI melanoma = tested on: LOX IMVI melanoma
# SK-MEL-28 melanoma = tested on: SK-MEL-28 melanoma
# SNB-75 CNS = tested on: SNB-75 CNS
SMILES,growth (DU-145 prostate),growth (K-562 leukemia),growth (MALME-3M melanoma),growth (MDA-MB-231 breast),growth (RXF 393 renal),growth (SF-268 CNS),growth (SF-295 CNS),growth (SF-539 CNS),growth (UACC-257 melanoma),growth (M14 melanoma),growth (HCT-15 colon),growth (HT29 colon) [%],growth (SNB-19 CNS),growth (U251 CNS),growth (PC-3 prostate),growth (SK-MEL-5 melanoma),growth (UACC-62 melanoma),growth (LOX IMVI melanoma),growth (SK-MEL-28 melanoma),growth (SNB-75 CNS)
COC(=O)[C@@H](Cc1c[nH]c2ccccc12)NC(=O)CCCCOc1cc(O)c2c(=O)cc(-c3ccccc3)oc2c1,93.3%,83.6%,94.3%,81.7%,76.8%,84.2%,91.2%,90.3%,97.1%,97.2%,80.8%,107,89.4%,92.2%,73.6%,-97.8% (active),66.3%,54.7%,101%,
CNC(=O)c1cc(N2CCc3cc(NC(=O)Nc4ccc(N5CCOCC5)c(C(F)(F)F)c4)ccc32)ccn1,27.2%,7.92% (active),25.8%,47.6%,-6.79% (active),47.8%,-21% (active),24.1%,59.1%,17%,5.54% (active),,23.1%,29.2%,7.98% (active),12.9%,-29.8% (active),12.5%,49.8%,38.6%
O=C1/C(=C/c2cc(F)cc(F)c2)Cc2cc3c(cc21)OCO3,54.4%,18.4%,37.9%,40.5%,29%,64.7%,35.6%,33.1%,73.6%,20.2%,27.2%,,49.7%,43.4%,25.3%,23.6%,24.3%,38.5%,57.8%,6.56% (active)
C[C@H]1OCC2(CCN(c3cnc(C(=O)Nc4cc(F)cc5cccnc45)cn3)CC2)[C@H]1N,78.2%,6.28% (active),48.1%,31.6%,58.4%,72.2%,92.2%,68.4%,101%,71.2%,14.5%,,73.5%,66.3%,50.8%,93.2%,31.7%,33.2%,61.4%,62.9%
COc1ccc(C(C)=C(c2ccc(OCCN3CCCCCC3)cc2)c2ccc(OCCN3CCCCCC3)cc2)cc1,6.1% (active),-32.5% (active),-86.9% (active),-60.5% (active),-82.4% (active),4.71% (active),-86% (active),-88.4% (active),-65.5% (active),-89.5% (active),-82.1% (active),,-51.7% (active),-77.9% (active),-54.6% (active),-92% (active),-65.2% (active),-84% (active),-89.3% (active),-12% (active)
C#CCN(C)CCCOc1ccc(NC(=O)CCCCCCC(=O)NO)cc1Cl,26.3%,18.5%,21.1%,16.3%,-44.3% (active),39.3%,7.83% (active),20.3%,25.6%,23%,64.9%,,30.3%,8.98% (active),26.5%,-4.82% (active),-28.9% (active),-61.4% (active),27.1%,26.3%
CS(=O)(=O)c1ccc(/C(=N/N=C(N)N)c2ccc(Cl)cc2)cc1,101%,40.7%,81.6%,96.1%,82.6%,80.7%,95.4%,91.8%,90.2%,72.8%,81.6%,,90.3%,92.8%,76.5%,92.2%,80.8%,79.7%,95.1%,72.8%
O=C(CSc1nc2ccccc2c(=O)n1-c1ccc(S(=O)(=O)Nc2ccc(Cl)nn2)cc1)Nc1ccc(S(=O)(=O)Nc2ccc(Cl)nn2)cc1,107%,88.1%,102%,102%,102%,101%,102%,103%,101%,111%,100%,,101%,102%,100%,97.2%,94%,90.4%,106%,96.1%
COc1cc2cc(Oc3ccc(NC(=O)c4cc(C(F)(F)F)cc(C(F)(F)F)c4)cc3)c(C)nc2cc1OCCN1CCOCC1,87.1%,26.5%,69.7%,75.7%,1.66% (active),72.6%,29.7%,59.4%,57.3%,60.5%,47.1%,,87.6%,55%,41.7%,14.6%,59.3%,69.6%,70.8%,47.7%
NC1CC2(CCN(c3cnc(C(=O)Nc4cc(F)cc5cccnc45)cn3)CC2)C1,81.3%,-13.3% (active),96.2%,80.1%,73.5%,83.1%,58%,75.7%,103%,78.9%,3.7% (active),,83.1%,57.1%,76.6%,95.3%,95.4%,-17% (active),93.3%,74.2%
COc1cc(-c2nc(-c3ccccc3)[nH]c2-c2ccnc(NCCCNS(=O)(=O)c3ccc(C(F)(F)F)cc3)n2)ccc1Cl,52.6% and 59.5%,18% and 23.5%,102% and 62.4%,57% and 55.8%,18.5% and 16.3%,37.9% and 49%,13.4% and 22.6%,65.6% and 55.5%,64.2% and 51.2%,18.7%,14.3% and 22.5%,,57.1% and 54.1%,40.7% and 39.8%,15.4% and 20.3%,22.4% and 52.3%,56% and 44.9%,18.1% and 47.6%,63.1% and 44.4%,
COc1cc2cc(Oc3ccc(NC(=O)Nc4ccc(F)c(C(F)(F)F)c4)cc3)c(C)nc2cc1OCCN(C)C,106%,3.63% (active),92.7%,103%,76.5%,98.5%,104%,102%,105%,95.7%,29.2%,,99.8%,100%,92%,90.9%,106%,54%,81%,98.8%
Cn1cc(-c2nnc(N)nc2-c2c[nH]c3ccc(F)cc23)c2cc(Br)ccc21,37.8%,6.36% (active),41.7%,47.3%,-12.7% (active),39.7%,9.61% (active),7.43% (active),50.9%,-6.09% (active),16.9%,,25.6%,,22.6%,4.51% (active),30.3%,29%,60.4%,0.251% (active)
O=C(/C=C/c1cccc(C(F)(F)F)c1)Nc1cccc(C(F)(F)F)c1,30.1%,23.2%,84.7%,108%,88.7%,70.7%,10.5%,97.1%,87.5%,56.8%,14.9%,,81.9%,26.9%,18.9%,89.1%,84.5%,28.4%,65.4%,97.5%
COc1cc2oc(-c3cccc(NC(=O)c4cccc([N+](=O)[O-])c4)c3)cc(=O)c2c(OC)c1OC,66.9%,60.3%,33.7%,41%,36.4%,43.2%,79.8%,-8.95% (active),88.2%,83.8%,56%,,53.6%,41.9%,50.2%,55%,51%,33.4%,88.1%,-13.5% (active)
